Only some compounds are listed: those with a hit (about 6.6% of all), similar ones and a draw of the others.
KB-3-1 cytotox = qHTS assay for MDR1-selective chemotherapeutics: Primary screen using the parental adenocarcinoma cell KB-3-1; AID 1347075, 2019; KB-3-1 viability, CellTiter-Glo ATP luminescence, 72 h; actives 1.4% (n = 400,000); Potency, µM (top dose mostly 46.1 µM), most hits filed as cytotoxic; note: nearly all actives have a fitted effect of over 60% in size
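Cytotoxicity measured as CellTiter-Glo luminescence after 72 h at 37 C. Compound titrations were pinned onto drug-naive KB-3-1 parental adenocarcinoma cells grown in DMEM with 10% FBS, and normalized data fitted to concentration-response curves.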
HT1080NT lethal = qHTS for induction of synthetic lethality in tumor cells producing 2HG: qHTS for the HT-1080-NT fibrosarcoma cell line; actives 1.6% (n = 360,000); AID 686970, 2013; HT-1080-NT fibrosarcoma viability, CellTiter-Glo ATP luminescence, 48 h; Potency, µM (doses to about 46.1 µM), hits mostly cytotoxic;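 note: NT is the 2HG producing partner of a matched IDH1 knockdown line; nearly all actives have a fitted effect of over 55% in size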
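Luminescent CellTiter-Glo readout after 48 hours of compound exposure at 37 degrees C defined viability of HT-1080-NT cells. Activity was normalized to DMSO wells and cell-free media wells; concentration-response curves were fitted and assigned curve classes.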
HT1080 IDH1KD tx = qHTS for induction of synthetic lethality in tumor cells producing 2HG: qHTS for the HT-1080-IDH1KD cell line | Potency, µM (series often up to 46.1 µM), hits mostly cytotoxic | HT-1080 IDH1 knockdown viability, ATP luminescence, 48 h | actives 2% (n = 360,000)
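In this qHTS, HT-1080 cells depleted of IDH1 are exposed for 48 h at 37 °C to compound titrations. Toxicity is scored from CellTiter-Glo luminescence, with DMSO as full viability and medium alone as none.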
HepG2 tox = qHTS for Inhibitors of TGF-b: Cytotox Counterscreen | HepG2 CAGA-GFP viability, ATP luminescence, 18 h | Potency, µM (highest dose often 46.1 µM), actives largely listed as cytotoxic | actives 0.76% (n = 410,000) | AID 588856, 2011
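HepG2 CAGA-GFP cells (1000/well, DMEM with 1% FBS) received compound, then TGF-beta at 500 pg/mL final, and were incubated 18 hours at 37 degrees C. Viability was read by CellTiter-Glo luminescence. Media-only wells were set as complete cell-killing and DMSO as no toxicity.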
TGFb inhibitor = qHTS for Inhibitors of TGF-b. HepG2 CAGA-GFP TGF-b/SMAD3 reporter, GFP fluorescence, 18 h; TGF-beta stimulated, 500 pg/mL final. Potency, µM (doses to about 46.1 µM), most hits filed as inhibitors. actives 1.2% (n = 410,000). AID 588855, 2011; note: nearly all actives have a fitted effect of over 65% in size
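Using HEPG2 CAGA-GFP reporter cells at 1000 cells/well, we pinned test compounds, stimulated with recombinant TGF-beta (500 pg/mL final) and measured total well GFP after 18 h.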
KB-V1 cytotox = qHTS assay for MDR1-selective chemotherapeutics: Primary screen using the drug-selected MDR subline cells KB-V1. KB-V1 MDR cells viability, CellTiter-Glo, 72 h. Potency, µM (top dose mostly 46.1 µM), most hits filed as cytotoxic. actives 3.4% (n = 400,000); note: nearly all actives have a fitted effect of over 60% in size
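Cytotoxicity via CellTiter-Glo luminescence after 72 h compound exposure at 37 degrees C. Cells: drug-selected KB-V1 line, DMEM phenol-red free plus 10% FBS. Compounds tested at multiple concentrations; normalized data fitted to concentration-effect curves.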
Hits are given with their value; – = inactive; ? = inconclusive; · = not tested or not shown; ! = not confirmed by another sample. Calls come from the whole dose curve; as a rule, active = well fitted curve in the direction sought with a large enough effect; inconclusive = small, poorly fitted or top-dose-only effect, or another doubt; inactive = no such curve, though single readings can be large; an effect the other way counts as inactive or inconclusive.

SMILES | KB-3-1 cytotox | HT1080NT lethal | HT1080 IDH1KD tx | HepG2 tox | TGFb inhibitor | KB-V1 cytotox
OCC#Cc1ncc(C(F)(F)F)cc1Cl | – | 21µM | ? | – | – | –
CC(=O)Nc1cccc(-c2cnc(N)c(C(=O)c3cccnc3)n2)c1 | ? | – | – | – | 10µM | –
Cc1nc2nc(SCC(=O)NCCc3ccc(Cl)cc3)nn2c(C)c1Cc1ccccc1 | – | · | · | – | – | ?
COC(=O)c1cccc(S(=O)(=O)N2CCC(NC(=O)NC34CC5CC(CC(C5)C3)C4)CC2)c1 | – | – | – | – | – | 11.6µM
O=C(CN1C(=O)c2ccccc2C1=O)Nc1ccccc1 | – | – | – | – | ? | –
CN(CCCNC(=O)CSc1cc(=O)n(C)c2cc(Cl)ccc12)Cc1ccccc1 | – | ? | 21µM | – | ? | –
N#Cc1ccc(CN2CCN(C(=O)c3ccc(S(=O)(=O)N4CCCCCC4)cc3)CC2)cc1 | – | – | – | – | ? | –
COc1ccc(C(=O)c2ccc(OC)c(OC)c2OC)cc1 | 5.8µM | ? | 10.3µM | – | – | 2.31µM
CCCCCCCCCCCCCCCCCCN(CCCCCCCCCCCCCCCCCC)c1ccc(/C=C/c2ccc(C=O)cc2)cc1 | – | · | · | – | – | –
CCOC(=O)c1cccc(NC(=O)CN2C(=O)CC(C)(C)Sc3ccccc32)c1 | – | · | · | – | – | –
COc1cccc(C2=CC(c3ccc(OC)c(OC)c3OC)n3nnnc3N2)c1 (stereo not drawn) | – | – | – | – | – | –
Cc1ccc(-n2ncc3c(=O)n(CC(=O)N(C)C)cnc32)cc1 | – | – | – | – | – | –
COc1ccc(CN(C)CCCn2cnc3c(OC)ncnc32)cc1OC | ? | – | – | – | – | –
CCc1nc2ccc(C(=O)Nc3cc(-c4ccccc4)ccc3OC)cn2c1N(C)Cc1nccs1 | ? | ? | 23.1µM | – | ? | –
C/C(=N\Nc1cc(Cl)nc(C)n1)c1ccccc1 | ? | – | – | – | – | –
Cc1ccc[n+](C(C(=S)NCc2ccco2)=C([O-])c2ccccc2Cl)c1 | – | – | – | – | – | 21µM
Cc1c(O)c2c(c(C(=O)/C=C/c3ccccc3)c1O)OC(C)(C)C=C2 | – | · | · | – | 11µM | –
O=c1ccn(Cc2ccccc2)c2ccccc12 | – | – | – | – | ? | –
O=C(N/N=C/c1ccc([N+](=O)[O-])s1)c1ccccc1Br | – | ? | 15.8µM | 10µM | 11.2µM | ?
O=C(/C=C/c1ccco1)N1CCN(S(=O)(=O)c2cccc([N+](=O)[O-])c2)CC1 | – | – | – | – | – | 23µM
CC(=O)NCCNC(=O)CCCn1c(=O)[nH]c2ccsc2c1=O | – | · | · | – | – | –
Cc1ccccc1NC(=O)c1ccc(F)c(S(=O)(=O)N(C)C2CCCCC2)c1 | · | · | · | – | – | ·
CC(C)C(=O)NNC(=O)c1c(O)c2ccccc2[nH]c1=O | – | – | – | – | – | –
COCCCNc1oc(-c2cccs2)nc1S(=O)(=O)c1ccc(C)cc1 | – | – | – | – | – | 15µM
COc1cccc(Cn2c(C(C)n3c(-c4cnccn4)nc4ccccc43)nc3ccccc32)c1 (stereo not drawn) | ? | ? | 15µM | · | · | 16µM
SMILES | KB-3-1 cytotox | HT1080NT lethal | HT1080 IDH1KD tx | HepG2 tox | TGFb inhibitor | KB-V1 cytotox
CCCCn1c(SCC(=O)N2CCC(C)CC2)nc2ccsc2c1=O | – | – | – | – | – | 1.16µM
COc1ccc(-n2c(C)cc(C(=O)COC(=O)c3ccc(O)cc3O)c2C)cc1 | ? | ? | ? | – | ? | ?
CC1CN(C(=O)N2CCC(C(=O)NCc3ccco3)CC2)c2ccccc2O1 (stereo not drawn) | – | · | · | – | – | –
Cc1cc2nn(-c3ccc(F)cc3)nc2cc1NC(=O)c1cccc2ccccc12 | – | · | · | – | – | –
CCN(Cc1ccccc1)S(=O)(=O)c1ccc(C(=O)N(CCCN(C)C)c2nc3cc4c(cc3s2)OCO4)cc1 | – | ? | ? | 13µM | 16µM | ?
Cc1cccc(NC(=O)c2sc3nc(-c4cc5ccc(O)cc5oc4=O)[nH]c(=O)c3c2C)c1 | – | · | · | – | – | –
Cc1nc(N2CCN(Cc3ccc(Cl)cc3)CC2)c2oc3ccccc3c2n1 | – | – | ? | – | – | ?
COc1cccc(-c2nc(N3CCN(C)CC3)c3ccccc3n2)c1O | – | – | 14.6µM | – | ? | ?
COc1ccc(NC(=S)NNC(=O)c2nnn(-c3ccccc3)c2C)cc1 | – | – | – | – | – | 18µM
CN(C)c1ccc(C(CNC(=O)c2ccccc2F)N2CCc3ccccc32)cc1 (stereo not drawn) | – | · | · | – | ? | –
C[C@@H]1CC=C[C@H]2[C@H]1C(=O)N(Cc1ccccc1)[C@H]2c1ccc2ccccc2c1 | – | – | ? | – | ? | –
COCCn1ccc2c(OCC(=O)Nc3cccc(NC(C)=O)c3)cccc2c1=O | – | – | – | 17.8µM | – | –
CCOC(=O)C1=C(C)NC2=C(C(=O)CC(c3cccs3)C2)C1c1cccs1 (stereo not drawn) | 5.8µM | ? | 15µM | – | ? | 15µM
O=C(C[n+]1cccc(CNC(=O)c2ccc(OC(F)F)cc2)c1)c1ccccc1 | – | – | – | – | – | –
CN(Cc1ccccc1)Cc1nc2c(c(=O)n(C)c(=O)n2C)n1Cc1ccc(F)cc1 | – | – | – | – | – | 9.2µM
COc1cccc(Nc2cc(-c3ccccc3)nc(C)n2)c1 | – | · | · | – | – | –
O=C(c1ccc(Cn2c(=O)[nH]c3ccccc3c2=O)cc1)N1CCN(c2ccccc2)CC1 | ? | – | – | – | – | 21µM
Cc1cc2ncn(/N=C/c3ccc([N+](=O)[O-])o3)c2cc1C | – | – | 7.9µM | 13µM | 2.5µM | ?
COC(=O)[C@@]12C[C@@H](CC(=O)NCCc3ccccc3OC)C(=O)N(Cc3cccc4ccccc34)C1=CCC(C)(C)C2 | ? | ? | – | · | · | 23.1µM
COc1ccc(N(C)S(=O)(=O)c2cccc(C(=O)Nc3nc4ccccc4[nH]3)c2)cc1 | ? | – | ? | – | – | 16µM
O=C(Nc1ccccc1C(=O)NCc1ccc(Cl)cc1)c1ccco1 | – | – | – | – | – | 8.2µM
CCCCOc1ccc(C(=O)N2CCC(c3nc4ccccc4o3)CC2)cc1 | · | · | · | – | – | ·
